Screens (PubChem BioAssay)
This excerpt belongs to a sample that is enriched for hits.
DAT uptake mod = changed hDAT dopamine uptake under cocaine IC80, either direction, primary screen, cocaine antagonist project, cell-based, LLC-PK1 hDAT, [14C]-dopamine uptake, MLSMR. B-score at 10 µM. Sodium-dependent dopamine transporter (Homo sapiens), Q01959. LLC-PK1 hDAT cells, [14C]-dopamine uptake with cocaine IC80; actives deviate in either direction. 1.3% of 110,000 active. AID 449768, 2010;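 active means Z score or B-score, a plate-position-corrected score, falls beyond the plate's 99.7% confidence bounds, in either direction; inactive means both scores lie inside the 99.7% bounds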;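 further: scored against the spread of the other compound wells on the same plate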
D1 mod = D1 CRE-luciferase signal change, two-sided – cell-based, HEK293 D1, dopamine EC30, D1 allosteric modulator project, primary screen. dopamine EC30 potentiation; actives deviate in either direction. B-score at 10 µM. 5.9% of 58,000 active. AID 641, 2007;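 active means luminescence count or its row- and column-corrected plate score outside the 99.7% band of the plate's sample wells, on either side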
BAP1 inh = inhibitors of BAP1 deubiquitinase, primary screen, biochemical, Ub-AMC fluorescence, kinetic. 0.48% of 72,000 active. recombinant BAP1, Ub-AMC hydrolysis fluorescence kinetic; active compounds read low. calls only at 20 µM;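 active means activity remaining at or below 50% of control, provided the compound also passes the data quality filters; inactive means the rest, including low values that fail the filters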;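 further: 100% = DMSO wells rate and 0% = substrate alone blank rate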
Starred values were filed as active, the others as inactive; i = inactive; . = no result given.

SMILES	DAT uptake mod	D1 mod	BAP1 inh
O=C(c1ccccc1)c1cccc(NC(=O)c2ccc(Br)o2)c1	-9.7*	.	.
CC1=Nn2c(nnc2-c2n[nH]c3c2CCC3)SC1	-8*	-0.0096	i
COc1cc(NC(=O)c2ccco2)c(OC)cc1NC(=O)c1cc(OC)c(OC)c(OC)c1	0.18	-2.3	i
Cc1cccc2cc(C#N)c(N3CCN(C)CC3)nc12	0.79	-2.2*	i
O=C(c1cccc(COc2cccc3ccccc23)c1)N1CCCC1	3.7*	.	.
CN1C[C@H](C(=O)NC2(C)OC3(O)[C@@H]4CCCN4C(=O)[C@H](Cc4ccccc4)N3C2=O)CC2c3cccc4[nH]cc(c34)C[C@H]21 (stereo partly drawn)	4*	.	.
Cc1ccc2nc3c(cc2c1)c(NC(=O)c1cccnc1)nn3C	-0.13	-4.4*	i
CC1CCc2nc(NC(=O)Cc3cccs3)sc2C1 (stereo not drawn)	0.31	-0.29	i
CCc1ccc(NS(=O)(=O)c2ccc3[nH]cc(C(=O)NCC4CCCO4)c(=O)c3c2)cc1 (stereo not drawn)	.	0.02	i
CCCCCCn1c(SCCOC)nc2c1c(=O)[nH]c(=O)n2C	-0.34	9.4*	i
CCOc1ccc2nc(NC(=O)c3ccc(Cl)s3)sc2c1	.	.	i
Nc1nc(CN2CCN(c3cccc(Cl)c3)CC2)nc(N2CCCc3ccccc32)n1	0.026	1.2	i
CC(C)(C)n1nnnc1C(c1cc2cc3c(cc2[nH]c1=O)OCCO3)N1CCSCC1 (stereo not drawn)	-0.41	1.1	.
O=C(Nc1ccc2oc(-c3ccccc3Cl)nc2c1)c1ccc([N+](=O)[O-])cc1	.	.	i
CCOC(=O)C1CCN(C(=O)c2sc3ncnc(N4CCC(C)CC4)c3c2C)CC1	2.5*	.	.
O=C(NC12CC3CC(CC(C3)C1)C2)c1ccc(S(=O)(=O)N2CCOCC2)cc1	2.5*	0.24	.
O=c1[nH]c(NCCO)nc2c1C1(CCCC1)Cc1ccccc1-2	0.077	.	.
CN1CCN(S(=O)(=O)c2ccc(NC(=O)c3ccc(Br)s3)cc2)CC1	0.29	-3.9*	i
N#Cc1cc2c(nc1SCc1cccc(Cl)c1)CCCCC2	0.0097	.	.
Cc1cccc(NC(=O)CSc2nc3ccccc3c3nc(CCc4c(C)n[nH]c4C)nn23)c1	3.8*	.	.
O=[N+]([O-])c1ccccc1Oc1nc(-c2ccccc2)c2cc(Cl)ccc2n1	.	.	i
Cc1c(C(=O)NCc2cccnc2)oc2ccc(S(=O)(=O)N3CCCCC3)cc12	0.3	-0.45	i
CCOC(=O)N1CCC(NC(=O)c2cc3c(-c4ccccc4F)nn(C)c3s2)CC1	-0.051	0.11	i
N#Cc1c(N)c(C(=O)c2ccccc2)n2c1CCC2	0.18	-0.25	i
COc1cc(C(=S)N2CCOCC2)ccc1OC(=O)c1ccc([N+](=O)[O-])cc1	.	.	i
SMILES	DAT uptake mod	D1 mod	BAP1 inh
COc1cc(C(=O)Nc2nnc(C(C)C)s2)cc(OC)c1OC	.	.	i
CCN(CCCNC(=O)c1cn(CC)c2ccc(S(=O)(=O)N(C)C)cc2c1=O)c1cccc(C)c1	1.7	2.8	i
CCOC(=O)Cn1nnnc1C(CC)N(Cc1ccccc1)Cc1cc2cc(C)ccc2[nH]c1=O (stereo not drawn)	0.27	.	.
O=c1[nH]cnc2nc(N3CCCCC3)[nH]c12	.	.	i
CCn1c(COc2ccccc2)nnc1SCC(=O)CC(=O)Nc1ccccc1OC	-0.26	-1.2	i
COCCNS(=O)(=O)c1cccc2cccnc12	-2.7*	-1.1	i
OCCNc1nc(N2CCCC2)nc(N2CCCC2)n1	1.4	.	.
CC(C)n1nc(C(=O)OCC(=O)c2c[nH]c3ccccc23)c2ccccc2c1=O	0.28	.	.
CC(=O)Oc1ccc2c(=O)c(-c3csc(C)n3)coc2c1	.	.	i
Cc1ccc(N/C(=N\c2nc(C)cc(C)n2)NC(=O)c2ccccc2)c(C)c1	.	.	i
CCOc1ccccc1OCCCCCc1c(C)n[nH]c1C	0.61	-2.4*	i
O=c1cc(-c2ccccc2)[nH]n1-c1ccc([N+](=O)[O-])cc1	-2.5*	.	.
